From PubChem BioAssay AID623870 (Broad Institute, 2012)
The campaign covered roughly 390,000 compounds. About 2,600 (0.67%) were called active.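 The calls were made as follows: active = mean inhibition of replicates at least 50% and at least half of replicates each reaching 50%; inconclusive = half or more replicates reach 50% but mean below 50%; inactive = the rest.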 What follows is part of a selection rich in actives, with near analogues and random picks from the rest.

What follows are compounds tested against Transforming acidic coiled-coil-containing protein 3 (Homo sapiens) (UniProt Q9Y6A5) (assay: inhibitors of ARNT PAS-B binding to TACC3 – biochemical, AlphaScreen, single concentration, primary screen (AID 623870;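 also: 0% = complete ARNT plus TACC3 wells and 100% = ARNT alone without TACC3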)). Conditions: AlphaScreen His-ARNT PAS-B/GST-TACC3 binding, luminescence; at 9.99 µM; stronger effect = higher value; TACC3 fragment carries E629A point mutation.

Compound | inhibition
CO[C@H](CN(C)C(=O)c1cnccn1)[C@@H](C)CN([C@@H](C)CO)S(=O)(=O)c1ccc(C)cc1 | 3.1% (inactive)
Cc1ccc(S(=O)(=O)n2oc(=O)c(C3CCCCC3)c2N)cc1 | 64.1% (active)
Cn1c(N)c(C(=O)COC(=O)COc2ccc(Cl)cc2)c(=O)n(C)c1=O | 2.04% (inactive)
COc1ccc(C(=O)Nc2ccc3c(c2)C(=O)N(C)C[C@@H](OC)[C@H](C)CN(C(C)=O)[C@@H](C)CO3)cc1 | -6.1% (inactive)
O=C(c1cccc(F)c1)N1CCN(c2ccc([N+](=O)[O-])c3cccnc23)CC1 | -1.2% (inactive)
Cc1noc(C)c1NC(=O)Nc1ccc2c(c1)CC(=O)N([C@@H](C)CO)C[C@@H](C)[C@H](CN(C)Cc1ccc(Oc3ccccc3)cc1)O2 | 15.6% (inactive)
Cc1ccc(S(=O)(=O)N2CCCC2CO)cc1 (configuration not stated) | -6.07% (inactive)
Cc1noc(C)c1S(=O)(=O)N(C)C[C@H]1OCCCC[C@@H](C)Oc2ccc(NC(=O)c3ccccc3)cc2C(=O)N([C@@H](C)CO)C[C@H]1C | -4.16% (inactive)
COc1ccc(S(=O)(=O)N[C@@H]2CC[C@@H](CC(=O)NCCc3ccccc3)O[C@@H]2CO)cc1 | -3.62% (inactive)
O=C(CN1C(=O)COc2ccc(Cl)cc21)Nc1ccc(N2CCOCC2)cc1 | 2.76% (inactive)
O=C(N[C@@H]1CC[C@H](CCn2cc(-c3ccccn3)nn2)O[C@@H]1CO)c1ccccc1 | 87.5% (active)
C[C@@H]1CN([C@H](C)CO)C(=O)Cc2cc(NC(=O)Nc3cccc4ccccc34)ccc2O[C@@H]1CN(C)Cc1ccc(C(F)(F)F)cc1 | 0.147% (inactive)
Oc1c(CN2CCCC2)cc(COCc2ccccc2)c2cccnc12 | 64.5% (active)
O=C(Nc1nncs1)c1cccc(S(=O)(=O)N2CCCCC2)c1 | -5.27% (inactive)
CO[C@@H]1CC[C@@H]2CCOc3ccc(C#N)cc3C(=O)N(C)C[C@@H](C)C(=O)N(C)C[C@@H]1O2 | -7.05% (inactive)
CCCN(C)C[C@@H]1Oc2cc(-c3ccc(C)cc3)ccc2S(=O)(=O)N([C@@H](C)CO)C[C@H]1C | 3.53% (inactive)
C/C(Cc1ccccc1)=N\NC(=O)CNC(=O)c1ccccc1Cl | 4.6% (inactive)
CN(C)C(=O)C[C@@H]1CC[C@@H](NS(=O)(=O)c2ccccc2)[C@H](CO)O1 | 1.05% (inactive)
O=C(NC[C@@H]1[C@@H](c2ccccc2)[C@H](CO)N1C(=O)Cc1cccnc1)C1CC1 | -0.188% (inactive)
C[C@@H]1CN([C@@H](C)CO)C(=O)c2cccc(NC(=O)c3nc4ccccc4s3)c2O[C@@H]1CN(C)Cc1ccc(Cl)c(Cl)c1 | -2.22% (inactive)
